TMEM16A inh: inhibitors of mouse TMEM16A calcium-activated chloride channel | AID 588511 | HEK293 TMEM16A/YFP iodide influx fluorescence, ionomycin | normalized B-score (activity score, 25-100; higher = stronger inhibition) at 10 µM | Q8BHY3 | 310,000 compounds, 1.2% hits;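 active = ratio plate-corrected score three or more library SD toward inhibition, starting fluorescence score within five deviations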;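 note: score derived from kinetic fluorescence span divided by baseline fluorescence per well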
CRFBP-R2 block: antagonists of CRF-binding protein/CRF-R2 receptor complex | 350,000 compounds, 0.59% hits | inhibition, % at 11.8 µM | HEK293 CRF-R2/CRF-BP, CRF-induced calcium fluorescence;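 active = inhibition of the ligand-induced calcium signal above about 50% at the single tested concentration, limit read from the data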
MPTP block: blocks calcium-induced mitochondrial swelling; isolated mouse mitochondria, Ca2+ swelling absorbance, 30 min; inhibition, % at 10 µM; 360,000 compounds, 1.4% hits;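 active = inhibition of 50% or more, scaled per plate between neutral and stimulator controls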
TMEM16A act: activators or potentiators of mouse TMEM16A chloride channel. B-score at 10 µM. AID 623877. 340,000 compounds, 0.3% hits. Q8BHY3. HEK293 TMEM16A/YFP-H148Q/I152L, iodide quench fluorescence; hits give low values;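 active = fluorescence-ratio B-score plate-corrected deviation score at least 3 library SD below zero, with starting fluorescence score within 5 deviations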;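 note: channel opened by trigger with iodide after compound preincubation; score built on the fluorescence ratio of max minus min over baseline; more negative score means more quench and so TMEM16A activation or potentiation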
CRFBP-R2 agonist: CRF-BP/CRF-R2 complex agonism. HEK293 CRF-R2/CRF-BP, calcium dye fluorescence (FLIPR); percent of saturating CRF peptide response. activation, % at 13.2 µM. 350,000 compounds, 0.46% hits;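 active = activation of at least 50%, plus an integration ratio under a set limit after plate pattern correction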
GRIN3A LBD mod: NR3A (human) ligand-binding domain modulation; NR3A LBD differential scanning fluorimetry, Tm shift; 0% = protein alone, 100% = glycine-bound protein; AID 1259313; 340,000 compounds, 2.5% hits; Tm shift relative to glycine control, % at 25 µM;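 active = melting temperature shift of at least 10% of the positive control shift, at one fixed dose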
TMEM16A reconf: re-confirmation of mouse TMEM16A chloride channel inhibitors | shares compounds with TMEM16A inh | HEK293 TMEM16A/YFP-H148Q, iodide quench fluorescence; ionomycin added to raise cell calcium | inhibition, % at 10 µM | 2,300 compounds, 39% hits | AID 652189;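 active = mean duplicate percent inhibition, scaled so buffer wells are 0 and the reference blocker 100, over three buffer SD above buffer mean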
HEK293 Ca mobil: calcium mobilization counter-screen hit for TMEM16A inhibitor series; shares compounds with TMEM16A inh; TMEM16A/YFP HEK293, Fluo4 calcium mobilization; calcium response (% of ionomycin), % at 10 µM; 2,300 compounds, 2% hits;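 active = duplicate-averaged calcium signal over 20% of the ionomycin maximum, relative to buffer baseline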;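 note: each well's signal is peak minus trough fluorescence divided by its pre-addition baseline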
Parental YFP cnt: counter-screen for TMEM16A inhibitors: effect in parental YFP-HEK293 cells; 2,300 tested, under 10 active; AID 652233; iodide YFP quench, ionomycin; YFP ratio F(max-min)/F0 at 10 µM; shares compounds with TMEM16A inh;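 active = yellow fluorescent protein signal ratio exceeding the buffer control mean by over 5 SD of those controls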;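 note: ratio is mean of duplicate wells from kinetic YFP trace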
ClC-1 inh: selectivity of TMEM16A inhibitors: inhibition of rat ClC-1 chloride channel; CHO ClC-1-YFP, iodide influx fluorescence quench; iodide control reads 0, buffer control 100; shares compounds with TMEM16A inh; ratio percent, % at 10 µM; 2,300 tested, under 10 active;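 active = duplicate-mean ratio percent above the mean of iodide-only control wells, which defines zero, plus 5 of their SD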;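 note: higher percent means stronger block of ClC-1 iodide influx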
Hits are given with their value; i = inactive; nt = no result shown. Shown are actives, neighbours in structure and some others; about 5.1% of the full set was active somewhere.

SMILES | TMEM16A inh | CRFBP-R2 block | MPTP block | TMEM16A act | CRFBP-R2 agonist | GRIN3A LBD mod | TMEM16A reconf | HEK293 Ca mobil | Parental YFP cnt | ClC-1 inh
Cc1cnc(C2OCCO2)c2cccc([N+](=O)[O-])c12 | nt | i | i | nt | i | nt | nt | nt | nt | nt
Cc1cc(Cl)cc2c1NC(=O)[C@]21[C@@H]2C(=O)N(Cc3ccccc3)C(=O)[C@@H]2[C@@H]2CCCN21 | 25 | i | i | i | i | i | i | i | i | i
CCOC(=O)C1=CCN(S(=O)(=O)c2ccccc2C)C1c1ccccc1 (configuration not stated) | nt | nt | i | nt | nt | nt | nt | nt | nt | nt
COc1cc(/C=C/c2ccc3cccc([N+](=O)[O-])c3n2)ccc1OCC(=O)O | i | i | i | i | i | i | nt | nt | nt | nt
Cc1oc(-c2cc(F)ccc2F)nc1CN1CCN(c2ncnc3ccccc23)CC1 | 100 | i | i | i | i | i | 20% | i | i | i
Cc1ccc(S(=O)(=O)Cc2ccc(C(=O)OCc3ccccc3)cc2)cc1 | 25 | i | i | i | i | i | 44.0% | i | i | i
CCn1c(SCC(=O)Nc2ccc(NC(C)=O)cc2)nc2c1c(=O)n(C)c(=O)n2C | i | i | i | i | i | i | nt | nt | nt | nt
O=C(CC(C(=O)O)c1ccc(Cl)cc1)c1ccc(Br)cc1 (configuration not stated) | i | i | i | i | i | i | nt | nt | nt | nt
CN1CCc2c(sc3c2C(=O)NC(/C=C\c2ccccc2)N3)C1 (configuration not stated) | i | i | i | i | i | i | nt | nt | nt | nt
CC(C)(C)N(Cc1ccccc1)C(=O)COC(=O)c1ccc(S(=O)(=O)N2CCOCC2)cc1 | nt | i | i | i | i | i | nt | nt | nt | nt
CCCCCCCCC(=O)Nc1cc(C)ccc1OC | 100 | i | i | i | i | i | i | i | i | i
CC(=NO)c1ccc2c(c1)Cc1cc([N+](=O)[O-])ccc1-2 | nt | i | i | i | i | i | nt | nt | nt | nt
CCOc1ccc(N=C2NC(=O)S/C2=C\c2ccc(N(C)C)cc2)cc1 | i | i | i | i | i | i | i | i | i | i
CCCCOC(=O)c1ccc(NC(=O)C(=O)NCc2cccnc2)cc1 | 25 | i | i | i | i | i | i | i | i | i
COc1cc(OC)cc(-c2ncc3ccccn23)c1 | 100 | i | i | i | i | i | i | i | i | i
Cc1cc(C)nc(/N=C(\N)Nc2ccc(SC(F)F)cc2)n1 | 100 | i | i | i | i | i | i | 32% | i | i
O=C(Nc1nc2c(F)c(F)c(F)cc2s1)c1ccco1 | i | i | i | i | i | i | nt | nt | nt | nt
Cc1cccc(Oc2nc(-c3ccncc3)nc3ccccc23)c1 | i | i | i | i | i | i | nt | nt | nt | nt
NC(=O)NC(=O)COC(=O)CCCc1c[nH]c2ccccc12 | 100 | i | i | i | i | i | i | i | i | i
Cc1nc2ccc(N=NC3=C(O)CCCC3=O)cc2s1 | i | i | i | i | i | i | i | i | i | i
CC(C)(C)OC(=O)n1cc(/C=N/NC(=O)c2ccco2)c2ccccc21 | i | i | i | i | i | i | nt | nt | nt | nt
COC(=O)c1cc(NC(=O)C2COc3ccccc3O2)ccc1Cl (configuration not stated) | i | i | i | i | i | i | nt | nt | nt | nt
Clc1ccc(CSc2nccn2Cc2ccccc2)cc1 | 100 | i | i | i | i | i | 44.0% | i | i | i
O=C(NCC(=O)N1CCCCC1)c1ccc2ccccc2c1 | i | i | i | i | i | i | nt | nt | nt | nt
CN(C)S(=O)(=O)c1cccc(NC(=O)CO/N=C(\N)c2ccccc2)c1 | i | i | i | i | i | i | nt | nt | nt | nt
SMILES | TMEM16A inh | CRFBP-R2 block | MPTP block | TMEM16A act | CRFBP-R2 agonist | GRIN3A LBD mod | TMEM16A reconf | HEK293 Ca mobil | Parental YFP cnt | ClC-1 inh
O=C(Nc1ccc(Oc2cccnc2)nc1)c1ccc(C(F)(F)F)cc1 | 25 | 55 | i | i | i | i | i | i | i | i
CCOC(=O)C1CCN(C(=O)COC(=O)c2oc3ccccc3c2C)CC1 | i | i | i | i | i | i | nt | nt | nt | nt
O=C1CC(c2ccccc2)c2ccc(O)cc2O1 (configuration not stated) | 25 | i | i | i | i | i | i | i | i | i
COc1cc(C(=O)NCCOc2ccccc2)c(Br)c(OC)c1OC | 25 | i | i | i | i | i | i | i | i | i
CSc1ccccc1NC(=O)C(C)N(C)CC(=O)N1CCN(Cc2ccccc2)CC1 (configuration not stated) | nt | i | i | i | i | i | nt | nt | nt | nt
CC(CNS(=O)(=O)c1ccccc1)(c1ccccc1)N1CCCCC1 (configuration not stated) | i | i | i | i | i | i | nt | nt | nt | nt
CCOC(=O)c1c(NC(=O)C(C)N2CCN(C(=O)c3ccco3)CC2)sc2c1CCCC2 (configuration not stated) | 25 | i | i | i | i | i | i | i | i | i
CCc1cc2cc3c(cc2nc1SCC(=O)OC(C)C)OCO3 | 100 | i | i | i | i | i | i | i | i | i
O=C(CSc1nc2ccc([N+](=O)[O-])cc2[nH]1)NC1CCCCC1 | 25 | i | i | i | i | i | i | i | i | i
Cc1nc(-c2ccc([N+](=O)[O-])cc2)nc2[nH]ccc(=O)c12 | i | i | i | i | i | i | nt | nt | nt | nt
CCOC(=O)c1c(NC(=O)C2C3C=CC(CC3)C2C(=O)O)sc(C)c1CC (configuration not stated) | i | i | i | i | i | i | nt | nt | nt | nt
COc1ccc(-c2[nH]ncc2-c2ccc3c(c2)OCCO3)c(O)c1 | i | i | i | i | i | i | nt | nt | nt | nt
CC(C)c1ccc(/C=C/C(=O)Nc2ccc(CN3CCOCC3)cc2)cc1 | 100 | i | i | i | i | i | 26% | i | i | i
Cc1ccc([N+](=O)[O-])cc1S(=O)(=O)Nc1cccc(S(=O)(=O)Nc2ccccc2C(=O)O)c1 | nt | i | i | i | i | i | nt | nt | nt | nt
CCOc1ccccc1C=C1SC(=S)N(CC)C1=O | nt | i | i | i | i | i | nt | nt | nt | nt
CCc1cc(-c2[nH]ncc2-c2ccc3c(c2)OCO3)c(O)cc1O | 100 | i | i | i | i | 24 | 52% | i | i | i

Screening results (PubChem)
